A word on the inhibition: it is the relative decrease from the control value, in per cent.

The text below walks through data of PubChem BioAssay AID463190 (Sanford-Burnham Center for Chemical Genomics, 2010).

The structures appear in SMILES notation. The campaign covered roughly 330,000 compounds. About 7,300 (2.2%) were called active. Many of the other results were omitted from the sample, so actives are more common in it than they were. A number with no mark means an inactive call.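 How the source made its calls: active means inhibition of at least 40%; inactive means the rest.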

The nature of the experiment: growth inhibition of tim10-1 ts yeast – luminescence, uHTS, primary screen (AID 463190).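 Further: mutant grown at 25 °C; 0% = DMSO wells with yeast and 100% = wells holding no yeast.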 Conditions: S. cerevisiae tim10-1 ts strain growth, BacTiter-Glo, 24 h; at 20 µM; stronger effect = higher value.
Consider `O=C(COC(=O)CCCSc1nc2ccccc2[nH]1)Nc1ccc(Oc2ccccc2)cc1`, for which the inhibition is 14.2%.

On to `COC(=O)CC(=O)N1CCN(c2ccc(Cl)c(Cl)c2)CC1`, for which the inhibition is 5.73%.

On to `Cc1cccc(NC(=S)Nc2ccc3cn[nH]c3c2)c1`, for which the inhibition is 15.4%.

Consider `CC(C)c1nc(SCC(=O)Nc2cccc(C(=O)O)c2)c2c3c(sc2n1)CCCC3`, for which the inhibition was 10.1%.

Regarding `CC(C)c1ccc(/C=C2\NC(=O)NC2=O)cc1`, the inhibition was 10.2%.

With `N#Cc1c(-c2ccccc2)nc(SCc2ccc([N+](=O)[O-])cc2)[nH]c1=O`, the inhibition is 16.7%.

For `O=C(Nc1cccc(F)c1)NC1CCCCCCC1`, the inhibition is 45.3% (active).

Turning to `Cc1cccc(C)c1NC(=O)CN(C)C(=O)CCC(=O)c1ccccc1`, the inhibition is 9.26%.

Take `C=CCNc1nc(Nc2ccc(Cl)cc2)nc(OC)n1`: the inhibition was 43.2% (active).

On to `COc1ccc(CCNC(=O)C(=O)Nc2ccc3nc4n(c(=O)c3c2)CCCCC4)cc1OC`, for which the inhibition was 9.06%.

Consider `Cc1ccc(-c2csc(NC3OC(=O)c4ccccc43)n2)cc1` (stereo unspecified), for which the inhibition was 5.08%.

With `Cc1ccc(/C=C/C(=O)O)cc1S(=O)(=O)N1CCC(Cc2ccccc2)CC1`, the inhibition is -0.486%.

On to `CC(C)Oc1ccc(CC(=O)NNC(=S)Nc2ccc(Br)cc2)cc1`, for which the inhibition was 17.7%.

Consider `CN(C)c1ccc(C(CNC(=O)c2ccc(F)cc2)c2c[nH]c3ccccc23)cc1` (stereo unspecified), for which the inhibition is 37.2%.

As for `CCS(=O)(=O)Nc1ccc(C2=NN(S(=O)(=O)c3ccc(F)cc3)C(c3ccco3)C2)cc1` (stereo unspecified), the inhibition is 13.9%.

Consider `COC(=O)c1ccccc1NC(=O)C1CC(=O)N(c2ccc(OC)cc2)C1` (stereo unspecified), for which the inhibition is 3.6%.

As to `Cc1occc(=O)c1OCc1ccc(F)cc1`, the inhibition is 1.21%.

As to `O=C(CCCN1C(=O)/C(=C/c2ccccc2)SC1=S)Nc1ccc(O)cc1`, the inhibition is 40.5% (active).

`O=C(COC(=O)c1cccc(Cl)c1)NC1CCCCCCC1`: the inhibition is 8.83%.

With `Cc1nn(-c2ccccc2)c(Cl)c1/C=C/C(=O)c1ccc(O)cc1`, the inhibition was 0.354%.

Regarding `O=C(ON=C1CCN(S(=O)(=O)c2ccccc2)CC1)c1ccc(Cl)cc1`, the inhibition is 65.8% (active).

`Oc1c(CN2CCN(c3ccc(F)cc3)CC2)cc(Cl)c2cccnc12`: the inhibition was 45.3% (active).

For the molecule `CCc1ccc2oc(-c3ccc(N)cc3)nc2c1`, the inhibition was 41.3% (active).

For `O=C(CC1N=C2c3ccccc3N=C(SCc3ccccc3Cl)N2C1=O)NCc1ccco1` (stereo unspecified), the inhibition was 24.8%.

On to `O=C(c1ccc2nc(N3CCOCC3)sc2c1)N1CCN(c2ccc(Cl)cc2)CC1`, for which the inhibition was 49.1% (active).

As for `CC(=O)Oc1ccc2c(c1)C(=O)c1ccccc1C2=O`, the inhibition was 52.2% (active).

With `O=C(O)c1cccnc1Sc1ncnc2sc3c(c12)CCC3`, the inhibition is -4.59%.

As to `CCOC(=O)C1(CCOc2ccccc2)CCN(Cc2cc(OC)cc(OC)c2)CC1`, the inhibition was 30.7%.

For `Cc1c(C)n(Cc2ccc(Cl)cc2)c2ccc(C(=O)NCCCN3CCOCC3)cc12`, the inhibition was 5.97%.

Turning to `COc1cccc(C(=O)NNC(=O)c2cccc(F)c2)c1`, the inhibition was -28.3%.

With `CCCCn1c(=S)[nH]c2cc(S(=O)(=O)N3CCCCC3)ccc21`, the inhibition is 19.1%.

As for `CC(OC(=O)c1ccccc1N1C(=O)C2C3CCC(C3)C2C1=O)C(=O)c1ccccc1` (stereo unspecified), the inhibition is 22.1%.

Take `CC(C)NS(=O)(=O)c1ccc(OCC(=O)NC2CCCCCC2)cc1`: the inhibition was 4.48%.

With `Cc1ccnc(N2CCN(C(=O)CSc3nc4ccccc4nc3N3CCCCC3)CC2)c1`, the inhibition was 2.78%.

With `COc1ccc(C)cc1Nc1nc(C)nc2c1oc1ccccc12`, the inhibition was 40.7% (active).

`Cn1nc(C(C)(C)C)c([N+](=O)[O-])c1C(N)=O`: the inhibition is -18.4%.

As for `O=C(NCc1ccccc1Cl)c1csc2c1CCCCC2`, the inhibition is 12.3%.

As to `COc1ccccc1Cn1c(C)nnc1-c1cnn(C)c1N`, the inhibition was 9.92%.

In the case of `CC/C(=N\O)C(C)(C)/[N+]([O-])=C/c1ccc(Br)cc1`, the inhibition was 5.1%.

In the case of `N#C/C(=C\c1ccc(O)c(O)c1)C(=O)NCc1ccccc1`, the inhibition is -4.07%.

For the molecule `Cc1ccc(/C=N/NC(=O)CN2CCN(Cc3ccccc3)CC2)s1`, the inhibition was -3.89%.

Take `Cc1cc(C)n(C(=O)CCNC(=O)c2ccccc2Cl)n1`: the inhibition was -10.3%.

For `Cc1ccc(NC(=O)Cc2nc(COC(=O)C(C)NS(=O)(=O)c3ccc(C)cc3)cs2)cc1` (stereo unspecified), the inhibition was 15.7%.

With `C=C(C)c1cccc(C(C)(C)NC(=O)NCCN(CC)CC)c1`, the inhibition is 15.8%.

Turning to `O=C(Cc1ncc(C(F)(F)F)cc1Cl)Nc1cccc(Br)c1`, the inhibition was 47.5% (active).

Take `CN(Cc1c(F)cccc1Cl)C(=O)CNC(=O)c1ccc2c(c1)OCO2`: the inhibition is 7.42%.

Turning to `O=C(COC(=O)/C=C/c1ccc(S(=O)(=O)N2CCCCCC2)cc1)NCc1ccccc1Cl`, the inhibition was 35.9%.

Turning to `COc1ccc(C(C(=O)NC2CCCCC2)N(C(=O)Cc2c[nH]c3ccccc23)c2ccccc2)cc1OC` (stereo unspecified), the inhibition was 13.4%.

On to `CCOC(=O)C1CCN(C(=O)C2CCCN(S(=O)(=O)c3ccc(OC)c(Cl)c3)C2)CC1` (stereo unspecified), for which the inhibition is -9.18%.

For the molecule `COc1ccc(C(=O)NCC(=O)N/N=C/c2ccc([N+](=O)[O-])s2)cc1OC`, the inhibition is 16.7%.

As for `COCC(=O)Nc1c(I)c(C(=O)NCC(O)CO)c(I)c(C(=O)N(C)CC(O)CO)c1I` (stereo unspecified), the inhibition is 6%.

`CCCN(CCC)c1c([N+](=O)[O-])c(=O)oc2ccccc12`: the inhibition was 11%.

Turning to `CCOC(=O)c1ccc(NC(=O)c2nc[nH]c2C(=O)NCc2ccccc2)cc1`, the inhibition is 41.1% (active).

Turning to `c1ccc(Cc2ccc(OCCn3ccnc3)cc2)cc1`, the inhibition was -1.87%.

On to `COc1cccc(CNC(=O)C2CCN(S(=O)(=O)c3cccc4cccnc34)CC2)c1`, for which the inhibition was 13.9%.

Consider `C=CCNc1nc(C)nc(OC)n1`, for which the inhibition was 7.31%.

Turning to `COc1cc(N2C(=O)CSC2=S)cc(OC)c1OC`, the inhibition is -10%.

With `CCOc1ccccc1/C=c1\sc2nc(-c3ccco3)nn2c1=O`, the inhibition was 54.3% (active).

`CCC(=O)c1cn(CCOc2ccccc2OC)c2ccccc12`: the inhibition was 4.25%.

Turning to `COc1ccc(S(=O)(=O)N2CCCCC2)cc1NC(=O)COc1ccccc1`, the inhibition was 7.99%.

On to `Cc1cccc(C2=N/C(=C/c3cccs3)C(=O)O2)c1`, for which the inhibition is 31.5%.

In the case of `Cc1ccc([N+](=O)[O-])cc1S(=O)(=O)N1CCCN(C)CC1`, the inhibition is -9.68%.

For the molecule `CCC(C)[C@@H](C(=O)N1CCNCC1)n1cc(CCCCN)nn1` (stereo partly specified), the inhibition was -13.3%.

As to `CC(=O)Nc1ccc(/C=C/C(=O)c2ccccc2)cc1`, the inhibition was 51.4% (active).

Turning to `Cc1ccc(COC(=O)CN2C(=O)NC3(CCCC3)C2=O)cc1`, the inhibition was 23.6%.

`COc1ccccc1N1CCN(C(=O)c2cc(=O)c3cc(C)ccc3o2)CC1`: the inhibition is 36.5%.

In the case of `Cc1cccc(/C(N)=N/OC(=O)c2ccccc2Cl)c1`, the inhibition was 59.7% (active).

In the case of `N/C(=N\OC(=O)c1cc(-c2ccccc2)nc2ccccc12)c1ccncc1`, the inhibition is 57.4% (active).

For `Cc1ccc(S(=O)(=O)N2CCN(C(=O)CSc3cc(C)ccc3C)CC2)c(C)c1`, the inhibition is 23.1%.

As to `COc1ccc(-c2c(C#Cc3ccsc3)c3cc(-c4ccc(CN5CCOCC5)cc4)ccc3n2C)cc1`, the inhibition is 15.1%.

`O=C(NCc1ccco1)/C(=C/c1cccc([N+](=O)[O-])c1)NC(=O)c1ccco1`: the inhibition is 15.4%.

As to `CCOC(=O)c1nnn(-c2nonc2-n2cccc2)c1CN1CCC(C(=O)OCC)CC1`, the inhibition was 31.9%.

For the molecule `Cc1ccc(CNC(=O)CCC(=O)N2CC(C)Sc3ccccc32)cc1` (stereo unspecified), the inhibition is 28.3%.

`COc1ccccc1C(=O)NCC(=O)OCC(=O)NNC(=O)c1ccc(Br)cc1`: the inhibition is -10.1%.

Turning to `O=C1C=C(c2cc(C(F)(F)F)cc(C(F)(F)F)c2)C[C@@H](c2ccc3c(c2)OCO3)C1`, the inhibition was -2.52%.

Take `CN(C)CCCCCN(C)Cc1cc2ccccc2o1`: the inhibition was 18.5%.

Consider `CCOC(=O)CC(NC(=O)C1c2ccccc2Oc2ccccc21)c1ccc(C)cc1` (stereo unspecified), for which the inhibition is 5.58%.

As for `COc1cc([N+](=O)[O-])ccc1NC(=O)COC(=O)CCOc1ccc(C)cc1`, the inhibition was 50.3% (active).

As to `O=C(CC(O)(C(F)(F)F)C(F)(F)F)Nc1ccc(Cl)c(Cl)c1`, the inhibition is 85.2% (active).

For `COc1ccc(CNC(=O)CCn2cccc2)cc1`, the inhibition is 9.29%.

`Cc1cc(C)nc(SCC(=O)c2ccc(Cl)cc2)n1`: the inhibition was 7.83%.

Regarding `COc1ccccc1N1CC(C(=O)Nc2ccc(S(=O)(=O)N3CCOCC3)cc2)CC1=O` (stereo unspecified), the inhibition is 4.85%.

On to `Cc1cccc(NC(=S)N2CCCC(c3nc4ccccc4[nH]3)C2)c1` (stereo unspecified), for which the inhibition is 0.466%.

On to `O=C(O)c1cccnc1NC1CCCC1`, for which the inhibition was -10.6%.

Take `COc1ccc(C2=NO[C@@H]3C(=O)N(Cc4ccccc4)C(=O)[C@H]23)cc1OC`: the inhibition was 14.3%.

Consider `Cc1cc(OCC(=O)N2CCN(c3ncccn3)CC2)ccc1Cl`, for which the inhibition is 16%.

With `O=c1cccc(-c2ccc(Br)cc2)o1`, the inhibition is 4.04%.

Consider `C=CCOC(=O)C1=C(C)N=C2SCCC(=O)N2C1/C=C/c1ccccc1OC` (stereo unspecified), for which the inhibition was 5.92%.

Regarding `CCCCCCC(=O)Nc1nc(C)c(-c2csc(Nc3cc(Cl)ccc3OC)n2)s1`, the inhibition is 3.74%.

On to `COc1ccc(/C=C2/C(=O)N(c3ccccc3)N=C2C)c(OC)c1`, for which the inhibition is 28.4%.

As to `CCCCC(O)(CCCC)C(=O)NN(C(=O)CCl)c1ccccc1`, the inhibition was 49.5% (active).

For `O=C1c2ccccc2S(=O)(=O)N1CC(O)Cn1c2ccccc2c2ccccc21` (stereo unspecified), the inhibition is 60.7% (active).

Consider `Fc1cccc(CSc2nnc3ccc(-c4ccncc4)nn23)c1`, for which the inhibition was 16.3%.

Take `CSc1nnc(C2CCCN(CC(=O)Nc3ccccc3N3CCOCC3)C2)n1C(C)C` (stereo unspecified): the inhibition was -3.94%.

Regarding `COC(=O)c1cc(NC(=O)c2nn(C)c(=O)c3ccccc23)cc(C(=O)OC)c1`, the inhibition was 13.9%.

With `CCCC1OC23CCCCC2C(C#N)(C#N)C1(C#N)C(=N)O3` (stereo unspecified), the inhibition is 13%.
